# Laboratory results: PubChem BioAssay AID1529 (NMMLSC, 2009)
# About 4,200 (1.4%) of roughly 290,000 compounds were called active. The sample as a whole holds a higher share of actives than the screen did. Values without a mark were called inactive.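 How the source made its calls: active means binding response more than 3 SD above or below the average of its plate-row segment, actives on both sides; inconclusive means wells at one plate position flagged as instrument error; inactive means the rest.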
# Molecular target: Mitogen-activated protein kinase kinase kinase 3 (Homo sapiens) (UniProt Q99759)
# Sequence (Q99759 whole entry, looked up): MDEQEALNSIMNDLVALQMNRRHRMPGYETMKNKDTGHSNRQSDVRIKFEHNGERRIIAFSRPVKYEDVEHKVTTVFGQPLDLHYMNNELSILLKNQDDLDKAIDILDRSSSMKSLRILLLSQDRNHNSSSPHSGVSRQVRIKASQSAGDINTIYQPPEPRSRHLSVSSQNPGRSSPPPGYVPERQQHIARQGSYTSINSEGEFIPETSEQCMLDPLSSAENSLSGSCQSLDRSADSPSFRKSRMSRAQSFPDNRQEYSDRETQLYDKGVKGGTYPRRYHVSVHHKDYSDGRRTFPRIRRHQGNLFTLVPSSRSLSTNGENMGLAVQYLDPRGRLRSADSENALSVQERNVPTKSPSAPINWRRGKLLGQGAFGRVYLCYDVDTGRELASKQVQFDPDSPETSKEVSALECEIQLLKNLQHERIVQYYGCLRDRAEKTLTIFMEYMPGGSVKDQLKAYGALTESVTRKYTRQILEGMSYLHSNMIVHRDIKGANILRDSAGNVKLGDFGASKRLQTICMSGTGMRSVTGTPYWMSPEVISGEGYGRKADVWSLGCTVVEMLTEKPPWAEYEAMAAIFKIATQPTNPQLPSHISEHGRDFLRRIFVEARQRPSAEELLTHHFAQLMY
# Assay: modulators of MEKK3-MEK5 PB1 binding, primary screen, biochemical, wildtype MEKK3, multiplex bead flow cytometry, Alexa488-MEK5 (AID 1529);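 further: Alexa488 bead fluorescence after subtracting the streptavidin-only scavenger bead signal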
# Conditions: bead-based flow cytometry, Alexa488-MEK5 binding to MEKK3; at 10 µM; actives lie on both sides; 0 = blocked by unlabeled MEK5, 100 = vehicle
row,SMILES,binding response (% of control)
1,COc1ccccc1CN1CCCC(N2CCN(c3ccc(F)cc3)CC2)C1 (stereo not drawn),104%
2,COc1cc(-c2nc(-c3ccncc3)no2)cc(OC)c1OC,1% [inhibitor] (active)
3,COc1cccc(CNS(=O)(=O)c2ccc3c(c2)N(C(C)=O)CCS3)c1,93%
4,Cc1cc(OCC(=O)Nc2c(C)n(C)n(-c3ccccc3)c2=O)ccc1[N+](=O)[O-],96%
5,COc1cccc(OC)c1C(=O)Nc1ccc2c(c1)n(C)c(=O)n2C,109%
6,COC(=O)C1=C[C@@H](C(=O)OC)[C@@H]2C3=C(C(=O)[C@]2(C)NC(=O)c2ccccc2)[C@H](C)n2c(=O)n(C)c(=O)n2[C@@H]3C1,108%
7,O=C(O)/C(=C/c1cccnc1)NC(=O)c1ccccc1,156% (active)
8,O=C(O)CCCC(=O)Nc1ccc(Oc2cccc(C(F)(F)F)c2)nc1,131% (active)
9,CCC(Cc1ccccc1)NC(=O)C1CCCCC1 (stereo not drawn),101%
10,O=C(Nc1cccc(NC(=O)c2cccc(F)c2)c1)c1ccccc1,101%
11,O=C(N/N=C/c1cccc([N+](=O)[O-])c1)c1ccncc1,107%
12,Cc1nonc1C1CCCN1Cc1nc(-c2ccc(F)cc2F)oc1C (stereo not drawn),85%
13,CC1(C)C2CC[C@]3(C)C(CC=C4[C@@H]5C[C@@](C)(CO)CC[C@]5(C(=O)O)CC[C@]43C)[C@@]2(C)CC[C@@H]1O (stereo partly drawn),105%
14,Cc1ccc(C(=O)N2CCC(n3nccc3NC(=O)Nc3cccc(F)c3)CC2)cn1,96%
15,CCOC(=O)c1ccc(Nc2cc3ccccc3c(=O)[nH]2)cc1,100%
16,CCOc1cc(C2C(C(=O)OC)=CN(C3CCCC3)C=C2C(=O)OC)cc(Br)c1O,80% [inhibitor] (active)
17,O=C(N/N=C/c1ccc(OCc2ccccc2)cc1)c1ccc(O)cc1,119%
18,COc1ccc(CNc2ncnc3ccccc23)cc1,100%
19,CC(=O)Nc1ccc(N2CCOCC2)c(C(=O)Nc2cccc(C)c2)c1,2% [inhibitor] (active)
20,O=C(CCCCCn1c(=S)[nH]c2ccsc2c1=O)NC1CCCCC1,102%
21,O=C(Nc1cccc2ncccc12)C(Cl)(Cl)Cl,101%
22,Cc1ccc(-c2noc(CSc3nnc(-c4ccncc4)n3-c3ccc(F)cc3)n2)cc1,106%
23,COc1ccc(CCNS(=O)(=O)c2cccc([N+](=O)[O-])c2)cc1,111%
24,CC(=O)NCCNC(=O)c1cc(-c2cccc3ccccc23)nc2ccccc12,102%

row,SMILES,binding response (% of control)
1,Cc1[nH]c2ccc(S(N)(=O)=O)cc2c1C,81% [inhibitor] (active)
2,CCOC(=O)c1sc2nc(C)nc(Nc3ccc(OC)c(OC)c3)c2c1C,101%
3,CC(CN1CCOCC1)OC(=O)c1ccc(C(C)(C)C)cc1 (stereo not drawn),106%
4,COc1ccc(S(=O)(=O)Nc2ccccc2C(=O)N2CCCC2)cc1C,104%
5,CCOC(=O)c1cc2c(ccn2C)n1CC(=O)N1CCC(C)CC1,111%
6,Cc1ccccc1-c1ccc(Nc2ccc(C(=O)N3CCOCC3)cc2)nn1,79% [inhibitor] (active)
7,CCN(CC)CCCNC(=O)c1cn(C)c2ccc(S(=O)(=O)N(C)C3CCCCC3)cc2c1=O,100%
8,CC(O)c1cccc(NC(=O)Cc2cccc3ccccc23)c1 (stereo not drawn),102%
9,CCn1c(=S)sc2c(=O)n(CC(=O)Nc3cccc(Br)c3)c(C)nc21,102%
10,CC1CN(C(=O)c2cc(COc3c(F)cccc3F)on2)CCN1C (stereo not drawn),100%
11,C=CCSc1nnc(N2C(=O)C(O)=C(C(=O)c3ccco3)C2c2ccc(F)cc2)s1 (stereo not drawn),101%
12,COc1ccccc1N1CCN(CCCCOc2ccc(F)cc2)CC1,124% (active)
13,CC(=O)O[C@H]1c2ccccc2-c2ccccc2[C@@H]1OC(C)=O,104%
14,CCOC(=O)N1CCN(C(=O)c2n[nH]c(=O)c3ccccc23)CC1,100%
15,O=C(CCc1nnc2ccc(NCCCN3CCCC3=O)nn12)NCc1ccccc1Cl,101%
16,c1ccc(-c2cc(N3CCCCC3)c3ccccc3n2)cc1,100%
17,COc1cccc(CC2(CO)CCCN(Cc3ccc(OC(F)F)cc3)C2)c1 (stereo not drawn),109%
18,O=C(CN(c1cc(C(F)(F)F)ccc1Cl)S(=O)(=O)c1ccccc1)NCc1cccnc1,101%
19,CCOC(=O)c1ccccc1NC(=O)c1c(N)n(C)c(=O)[nH]c1=O,103%
20,COc1ccc(/C=C2\SC(=O)N(CCC(=O)NCCCn3ccnc3)C2=O)cc1,100%
21,COc1ccc(CC(=O)N2N=C(C)CC2(O)C(F)(F)F)cc1 (stereo not drawn),129% (active)
22,CC(C)(C)C(=O)Nc1ccc(-c2cn3cccnc3n2)cc1,107%
23,CC(=O)Nc1ccc(Oc2ccc3c(c2)C(=O)NC3=O)cc1,105%
24,CCOC(=O)C1CCN(C(=O)c2ccccc2N(C)S(=O)(=O)c2ccccc2)CC1,105%

row,SMILES,binding response (% of control)
1,COc1ccc(C(=O)NC(=S)NC2CCCCC2)cc1,106%
2,CCC(CC)COC(=O)C1=C(C)NC(=O)NC1c1ccc([N+](=O)[O-])cc1 (stereo not drawn),105%
3,O=C(Cn1cc(C(=O)C2CC2)c2ccccc21)Nc1ccccc1Cl,99%
4,Cc1cc(S(=O)(=O)NCC(C)C)ccc1OCC(=O)NC1CC1,102%
5,COc1ccc2nc(Nc3nc(-c4ccncc4)cs3)sc2c1,104%
6,COC(C[C@H](O)CC(=O)[C@@H](C)OCc1ccccc1)OC,101%
7,O=c1c2ccccc2c(-c2ccc(Br)cc2)nn1Cc1ccccc1,109%
8,CC1CCC(NC(=O)c2ccc(N3CCCC3=O)cc2)CC1 (stereo not drawn),104%
9,CCCn1c(=N)n(CC(=O)c2ccc(Cl)c(Cl)c2)c2ccccc21,109%
10,Fc1ccccc1COc1cccc2cccnc12,105%
11,COc1ccc(C(=O)NCc2nnc(SCC(=O)Nc3cccc(OC)c3)o2)cc1,102%
12,COc1cc(C)nc(N2CCCC(C(=O)NCC(C)C)C2)n1 (stereo not drawn),130% (active)
13,C/C=C/c1ccc(OCCOc2ccc(C=O)cc2OC)c(OC)c1,100%
14,CN1C(=O)/C(=C\c2ccc(-c3ccccc3)o2)SC1=S,46% [inhibitor] (active)
15,O=C(CCN1C(=O)[C@@H]2Cc3ccccc3CN2C1=O)NCCc1ccccc1,99%
16,Cc1cnc(CN(C)C(=O)C2CCC(=O)N(CCc3cccc(F)c3)C2)[nH]1 (stereo not drawn),104%
17,CC(=O)N1CCN(CC(C)(C)NS(=O)(=O)c2ccc(C)cc2)CC1,102%
18,COc1ccc(C(=O)CSc2nnc(COc3ccccc3)n2Cc2ccco2)cc1,102%
19,CCCOc1ccc(Cl)cc1Nc1nc(NCCO)nc(N2CCCC2)n1,108%
20,Cc1onc(-c2ccccc2)c1C(=O)NNC(=S)NC(=O)c1ccc(F)cc1,98%
21,COc1cccc(Nc2ncccc2C(=O)O)c1,3% [inhibitor] (active)
22,CCc1ccnc(NC(=O)Nc2ccc(OCc3ccccc3)cc2)c1,104%
23,COC(=O)c1cc(NC(=O)c2cc(C(C)(C)C)nn2Cc2cccc(C)c2)ccc1N1CCOCC1,134% (active)
24,C/C(=N\Nc1ncc(Cl)cc1Cl)c1ccc(S(=O)(=O)NCc2ccco2)cc1,108%

row,SMILES,binding response (% of control)
1,COc1ccc(S(=O)(=O)NC(C)C(=O)NCc2ccncc2)cc1Cl (stereo not drawn),99%
2,COc1cc(C2C3=C(CCCC3=O)OC3=C2C(=O)CCC3)ccc1OCC(=O)Nc1ccccc1,100%
3,C/C(=N\NC(=O)CNC(=O)C(c1ccccc1)c1ccccc1)c1ccc(C)cc1,130% (active)
4,Cc1ccc(N(CCC(=O)O)S(=O)(=O)c2cccc(C(F)(F)F)c2)cc1,3% [inhibitor] (active)
5,COC(=O)c1ccc(/C=N/NC(=O)C(=O)N2CCCCCC2)cc1,101%
6,CC1CCCN(CC(=O)Nc2cc(Cl)ccc2Oc2ccccc2)C1 (stereo not drawn),107%
7,CC(=O)N(C)c1ccc(NC(=O)Nc2cccc3ccccc23)cc1,103%
8,COC(=O)c1cc(C(=O)OC)cc(N2C(=O)CC(N3CCN(c4ccccc4)CC3)C2=O)c1 (stereo not drawn),103%
9,COC(=O)c1cc(NC(=O)c2cccnc2)ccc1N1CCOCC1,102%
10,COc1cc(C2C(C(=O)Nc3ccc(F)cc3)=C(C)Nc3nc(CCCO)nn32)cc(OC)c1OC (stereo not drawn),104%
11,O=C(NCc1ccccn1)C1CCN(S(=O)(=O)c2ccc(Br)cc2)CC1,103%
12,COc1ccccc1NC(=S)N1CCN(c2ccc(F)cc2)CC1,45% [inhibitor] (active)
13,O=C(NNc1c2ccccc2nc2ccccc12)c1cc2ccccc2cc1O,69% [inhibitor] (active)
14,COc1ccc(C(=O)OCC(=O)Nc2cccc(C(C)=O)c2)cc1OC,100%
15,COc1cccc(NC(=S)NCCCN2CCOCC2)c1,140% (active)
16,Cc1nc(-c2ccc(Cl)cc2)sc1C1(C)CC(c2ccc(Br)cc2)=NO1 (stereo not drawn),100%
17,Cc1ccc(OC(=O)CCC(=O)Nc2ccc(Br)cc2)cc1,94%
18,Cc1ccc(NC(=O)C2CCN(S(=O)(=O)c3ccc4c(c3)NC(=O)CO4)CC2)cc1C,106%
19,COc1ccc(C(C(=O)NC(C)(C)C)N(Cc2ccc(F)cc2)C(=O)CCC(=O)Nc2cc(C)on2)cc1 (stereo not drawn),100%
20,CCn1cc(/C=C(\NC(=O)c2ccc(C)cc2)C(=O)NCCN2CCOCC2)c2ccccc21,102%
21,COc1ccc(CCNC(=O)CSCc2ccc(Br)cc2)cc1OC,104%
